Calls of active or inactive are those of the source. Rule for the calls: active = hit-call score of the fitted dose curve at least 0.9, where 1 is the maximum; inactive = score below 0.9.

The nature of this assay: CEETOX_H295R_OHPREG: CeeTox H295R High-throughput Steroidogenesis Assay for OH-Pregnenolone (OHPREG) (AID 2283434). As to conditions: actives raise or lower the signal. How it is done:
CEETOX_H295R is a cell-based, multiplexed-readout assay that uses H295R, a human adrenal gland cell line, with measurements taken at 48 hours after chemical dosing in a 96-well plate.CEETOX_H295R_OHPREG is one of 23 assay component(s) measured or calculated from the CEETOX_H295R assay. It is designed to make measurements of hormone induction, a form of inducible reporter, as detected with […] by HPLC-MS-MS technology.Data from the assay component CEETOX_H295R_OHPREG was analyzed into 1 assay endpoint. This assay endpoint, CEETOX_H295R_OHPREG, was analyzed with bidirectional fitting relative to DMSO as the negative control and baseline of activity. Using a type of inducible reporter, gain or loss-of-signal activity using HPLC-MS-MS was used to understand synthesis of 17alpha-hydroxypregnenolone in H295R cell line at 48hr of chemical exposure. To generalize the intended target to other relatable targets, this assay endpoint is annotated to the steroid hormone intended target family, where the subfamily is progestagens.
Cell culture and media preparation procedures were conducted in accordance with OECD Test No. 456 guidelines, with minor modifications. H295R cells (ATCC CRL-2128) were expanded for 5 passages and frozen in batches in liquid nitrogen. Prior to the steroidogenesis assay, H295R cells were thawed and passed at least 4 times. The maximum passage was 10. Cells were maintained in a 1:1 mixture of DMEM/F12 supplemented with 5ml/L ITS+ Premix (BD Bioscience) and 12.5 ml/L Nu-Serum (BD Bioscience). After seeding cells into 96-well plates at 50-60% confluency, cells were allowed to adhere overnight. Prior to chemical testing, culture medium was replaced with 175 uL medium containing 10 uM forskolin to stimulate steroidogenesis for 48 hours. Following prestimulation, forskolin medium was replaced with medium containing test chemical solubilized in DMSO (ensuring a final concentration of 0.1% DMSO). Test chemicals were incubated for 48 hours, then the medium was removed and split into 2 vials containing approximately 75uL each, and stored at -80 C prior to hormone analysis. For steroid quantification, media samples were shipped to OpAns, LLC (Durham, NC) on dry ice, and samples were thawed to room temperature prior to liquid-liquid extraction. Steroid hormones were extracted from media samples using methyl tertbutyl ether (MTBE). An extra derivatization with dansyl chloride was included for estrogen (estrone and estradiol) detection only. Steroid hormones were separated by HPLC, eluted using a reverse phase C18 gradient with electrospray positive ionization, followed by quantification by tandem mass spectrometry (MS/MS). Data were acquired on a MassHunter Workstation Acquisition version B03.01 (Agilent Technologies, Inc.) and processed using MassHunter Quantitative Analysis for QQQ. Accuracy was determined for each hormone analyte from 3 standards to determine upper and lower limits of quantification (ULOQ and LLOQ, respectively) using a 7-point standard curve. Precision and accuracy of the extraction and quantification methods were calculated as the percent relative standard deviation (%RSD) of the spiked standards and percent spiked standard recovered, respectively. The goal was to achieve 100% accuracy (i.e., recover all spiked-in standard at quantification with minimal loss during run time) and good precision (i.e., have %RSD <15% to ensure reproducibility). Test medium was removed following chemical exposure, and cell viability was evaluated in the same wells by MTT. MTT procedures were as follows: after removal of test medium, 500 uL of 0.5 mg/ml of 3-[4,5-dimethylthiazol-2-y]2,5-diphenyltetrazoliumbromide solution was added to the cells. Following a 4-hour incubation at 37 C and 5% CO2 to allow formazan-crystal formation, the MTT solution was removed and blue formazan salt crystals were solubilized using 500uL anhydrous isopropanol with shaking for 20 minutes. […]
Turning to `O=c1cc(-c2ccccc2)oc2cc(O)cc(O)c12`, the compound was called inactive.

Regarding `C=CCOc1nc(OCC=C)nc(OCC=C)n1`, the AC50 was 38.6 µM (active).

With `O=C(O)C[C@H](O)C[C@H](O)/C=C/c1c(C2CC2)nc2ccccc2c1-c1ccc(F)cc1`, the AC50 was 0.00206 µM (active).

For the compound `COc1cc2ncnc(Nc3cccc(Cl)c3)c2cc1OC`, the outcome was inactive.

With `Cc1ccc2n[nH]nc2c1`, the outcome was inactive.

`NC(=O)Nc1ccc(Cl)cc1`: the call was inactive.

On to `CC(C)=CCCC(C)=CCCC(C)=CCO`, for which the concentration at half-maximal activity (AC50) is 28.1 µM (active).

Regarding `CC1(C)[C@H](C(=O)OCc2cccc(Oc3ccccc3)c2)[C@@H]1C=C(Cl)Cl`, the result was inactive.

For `Nc1cc([N+](=O)[O-])ccc1Cl`, the outcome was inactive.

`Cc1cccc(C)c1C`: the compound was classed as inactive.

Turning to `C#C[C@]1(O)CC[C@H]2[C@@H]3CCC4=Cc5oncc5C[C@]4(C)[C@H]3CC[C@@]21C`, the half-maximal activity concentration (AC50) was 0.36 µM (active).

On to `O=C(O)c1ccc([N+](=O)[O-])cc1`, for which the compound was called inactive.

For `CC1COc2ccccc2N1C(=O)C(Cl)Cl` (stereo not drawn), the AC50 is 3.66 µM (active).

On to `C=CC(C)(C)O`, for which the outcome was inactive.

For the compound `c1ccc(CCCc2ccccn2)cc1`, the result was inactive.

`CC(C)c1cccc(O)c1`: the compound was classed as inactive.

`Nc1ccc(F)c([N+](=O)[O-])c1`: the result was inactive.

With `CSc1nc(NC2CC2)nc(NC(C)(C)C)n1`, the compound was classed as inactive.

As usually defined, the AC50 is the midpoint of the concentration-response curve, whichever way the signal moves.
